Bioassay records as filed in PubChem.
OPRM1-OPRD1 ag: agonists of human mu-delta opioid receptor heterodimerization; hit rate 0.3% among 340,000; cells, OPRM1-OPRD1 heterodimerization, luminescence; AID 504326; activation, % at 9.3 µM; in the data active = activation above about 18%;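 note: 0% = vehicle-treated cells and 100% = reference agonist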
Target sequence (P35372 whole entry, looked up): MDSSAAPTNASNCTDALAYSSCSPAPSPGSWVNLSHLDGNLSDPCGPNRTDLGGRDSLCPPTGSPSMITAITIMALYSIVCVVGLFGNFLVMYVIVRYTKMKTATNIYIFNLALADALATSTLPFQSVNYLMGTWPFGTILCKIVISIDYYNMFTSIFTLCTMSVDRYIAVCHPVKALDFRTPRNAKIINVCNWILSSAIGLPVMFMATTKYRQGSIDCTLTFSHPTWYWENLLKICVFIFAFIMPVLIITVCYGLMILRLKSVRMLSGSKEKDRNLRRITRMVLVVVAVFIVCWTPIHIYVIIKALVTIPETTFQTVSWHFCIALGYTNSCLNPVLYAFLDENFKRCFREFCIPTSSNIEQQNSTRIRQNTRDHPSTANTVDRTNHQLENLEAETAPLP
Target sequence (P41143 whole entry, looked up): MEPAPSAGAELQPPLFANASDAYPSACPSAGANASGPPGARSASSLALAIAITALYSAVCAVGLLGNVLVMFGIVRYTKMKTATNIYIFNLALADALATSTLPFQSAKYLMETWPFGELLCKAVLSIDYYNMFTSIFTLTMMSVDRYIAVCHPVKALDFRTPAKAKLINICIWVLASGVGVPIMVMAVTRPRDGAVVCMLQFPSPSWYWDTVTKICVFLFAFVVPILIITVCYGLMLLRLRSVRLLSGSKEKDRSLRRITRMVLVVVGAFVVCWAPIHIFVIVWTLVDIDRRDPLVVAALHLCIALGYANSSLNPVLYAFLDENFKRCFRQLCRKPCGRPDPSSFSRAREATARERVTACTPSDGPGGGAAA
HTR5A inv ctr: inverse agonist of human HTR5A in OPRM1-OPRD1 counter-screen; P47898; HTR5A cell line, luminescence, inverse agonism; inhibition, % at 9.3 µM; hit rate 0.083% among 340,000; AID 504634; in the data active = inhibition mostly above about 23%, no sharp cut-off; inactive = mostly below about 18%;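 note: 0% = cells with DMSO and 100% = no-cell wells with DMSO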
OPRM1-OPRD1 inv: inverse agonists of human mu-delta opioid receptor heterodimerization; P35372+P41143; cell-based MOR-DOR heterodimer luminescence, inverse agonism; inhibition, % at 9.3 µM; hit rate 0.21% among 340,000; in the data active = inhibition above about 22%, passing the limit was not always enough;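 note: 0% = cells with DMSO and 100% = wells without cells with DMSO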
HTR5A ag: activates human HTR5A in OPRM1-OPRD1 agonist counter-screen. P47898. HTR5A agonist assay, luminescence, cell-based. activation, % at 9.3 µM. hit rate 0.61% among 340,000; in the data active = activation mostly above about 9.5%, no sharp cut-off; inactive = mostly below about 7.6%;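 note: 0% = cells with vehicle only and 100% = reference agonist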
Starred values were filed as active, the others as inactive. Sampled rows, rich in hits. Any-hit rate of the full collection: about 1.1%.

SMILES | OPRM1-OPRD1 ag | HTR5A inv ctr | OPRM1-OPRD1 inv | HTR5A ag
Cc1ccc(Cl)cc1-n1c(SCC(=O)NCCC2=CCCCC2)nc2n[nH]c(C)c2c1=N | 2 | 5 | -10 | 3
CCOc1cc(C(C(=O)NCC2CCCO2)N(C(=O)Cn2nnc3ccccc32)c2ccc(OC)c(OC)c2)ccc1O (centres undefined) | 1 | -4 | -4 | -3
CC(=O)Oc1ccc(/C(C)=N/N2CCN(Cc3ccc(C)cc3)CC2)cc1 | -1 | -36 | 7 | 9.8*
Cc1onc(C(=O)N2CCN(C(c3ccccc3)c3ccccc3)CC2)c1[N+](=O)[O-] | 16 | -33 | -81 | 13*
Cc1ccc(-c2nc(NC(=O)c3nn(C)cc3[N+](=O)[O-])sc2C)cc1 | 0 | -3 | 1 | -1
O=C(CCc1c[nH]c2ccccc12)N1CCN(S(=O)(=O)c2ccccc2)CC1 | -4 | 3 | 19 | -1
COCc1c(C(=O)OCC(=O)N2CCCC2=O)oc2ccccc12 | -2 | -4 | 12 | 1
CNC(=O)COc1ccc(Nc2nnc(-c3ccc(C)c(S(N)(=O)=O)c3)c3ccccc23)cc1 | -4 | -16 | 20 | 5
CCN1C(=O)/C(=C/C=C2/Sc3ccc4ccccc4c3N2CCO)SC1=S | 0 | -7 | 0 | 4
COc1cccc(CNC(=O)C2CCN(c3nnc(N4CCCC4=O)s3)CC2)c1 | -1 | -8 | 5 | 13*
COc1cccc(C(=O)Nc2ccc3c(cc2=O)[C@@H](NC(C)=O)CCc2cc(OC)c(OC)c(OC)c2-3)c1 | 1 | -194 | -6 | 52*
Cc1cccc(NC(=O)c2cc(-c3cccnc3)nc3c(C)cccc23)n1 | 8 | -9 | -45 | 11*
Cc1ccc(CNC(=O)/C=C/c2ccccc2Cl)cc1 | 0 | -40 | -2 | 11*
CC1CCc2c(sc3nc(C(C)(C)C)nc(N4CCN(C(=O)CCl)CC4)c23)C1 (centres undefined) | 72* | -171 | -354 | 46*
Fc1ccccc1N=C1NN=C(c2ccccc2)CS1 | -3 | -52 | 14 | 11*
CCOc1ccccc1N1CCN(C(=O)c2cc3c(s2)CCC3)CC1 | 1 | 0 | -7 | 0
CCCCOc1ccc(C2(C)CC(=O)NC2=O)cc1 (centres undefined) | -2 | -18 | 7 | 12*
CN(C)CC1C2CCC(C2)C1O (centres undefined) | -3 | 4 | 13 | -1
Cc1ccccc1CN1[C@@H](CC2CCCCC2)COCCS1(=O)=O | 7 | -35 | -43 | 13
COc1ccc(NC(=O)COc2cccc3c2OC(C)(C)C3)c(OC)c1 | 0 | -52 | 3 | 13*
O=C(Nc1ccc2c(c1)CCC2)c1cnc(Cl)c(Cl)c1 | 9 | -29 | -47 | 11*
O=C1C(Cc2ccccc2)Nc2ncnc(N3CCN(c4ccccc4)CC3)c2N1Cc1ccc(Cl)cc1 (centres undefined) | -12 | 53* | 57* | -18
Cc1ccc(NC(=O)COc2cccc3c2OC(C)(C)C3)c(O)c1 | -3 | -45 | 10 | 13*
N#CCC(=O)Nc1ccc(C(=O)NNC(=O)CCN2CCN(c3ccccc3)CC2)cc1 | -2 | 6 | 10 | -2
COc1ccc(CN(C(=O)c2ccco2)C2CCS(=O)(=O)C2)cc1 (centres undefined) | -2 | 17 | 12 | -7
SMILES | OPRM1-OPRD1 ag | HTR5A inv ctr | OPRM1-OPRD1 inv | HTR5A ag
COC(=O)c1cc(S(=O)(=O)NCC2CCN(Cc3ccc(F)cc3)CC2)cn1C | -2 | -3 | 9 | 1
COc1ccc(CNC(=O)COC(=O)c2c(NC(C)=O)sc(C)c2C)cc1 | 0 | -10 | 0 | 14*
COc1ccc(-c2csc(NC(=O)C3=NN(c4ccccc4)C(=O)CC3)n2)cc1 | -1 | -27 | 7 | 10*
Cc1cc(C)c(C#N)c(SCC(O)CS(=O)(=O)Cc2ccccc2)n1 (centres undefined) | 0 | -5 | -1 | 12*
CCCN1CCC(=NNC(=O)c2ccc(Br)o2)CC1 | 0 | -7 | -3 | 3
CCOC(=O)C1(Cc2cccc(OC)c2)CCN(Cc2cccn2-c2nccs2)CC1 | 5 | -14 | -24 | -2
CC(=O)c1ccc(NC(=O)N2CCCC(C(=O)c3ccc4c(c3)OCO4)C2)cc1 (centres undefined) | 2 | -29 | -11 | 11*
CCOCCCNC(=O)CS(=O)(=O)Cc1nc(-c2cccc(OC)c2)oc1C | 1 | 20 | -3 | -8
N/C(=N\OC(=O)c1ccc2ccccc2c1)c1ccccc1Cl | 22* | -75 | -89 | 29*
O=C(CCN1C(=O)S/C(=C\c2ccc(F)cc2)C1=O)Nc1ccc(O)cc1C(=O)O | -2 | 1 | 10 | 0
C#CCOCCOCCOCCNc1nc(N2CCOCC2)nc(N2CCN(C(=O)CCCCCCCCCCNC(=O)[C@@H](CCSC)n3cc(CCO)nn3)CC2)n1 | 0 | -2 | 2 | 14*
CCCN1CCN(S(=O)(=O)c2ccc(-n3cnnn3)cc2)CC1 | -3 | 22 | 14 | 0
CCCCc1ccc(NC(=S)N2CCCC2)cc1 | -2 | -45 | 12 | 12*
COCCN(CC(=O)Nc1cccc(C)c1C)C(=O)c1oc2ccccc2c1C | -2 | 14 | 9 | -6
Cc1cccc(NC(=O)COC(=O)Cc2cccs2)c1C | -1 | 22 | 3 | -9
COCCN(C(=O)CSc1nnc(-c2ccccc2OC)o1)c1c(N)n(CC(C)C)c(=O)[nH]c1=O | -2 | 3 | 10 | -1
CCCNC(=O)CS(=O)(=O)Cc1nc(-c2cccc(OC)c2)oc1C | 0 | -3 | -1 | 13*
CNC(=S)NNC(=O)CCn1nc(C)c(Br)c1C | -3 | 4 | 15 | 0
COc1ccc(CCN2CC(C(=O)NC3CCOCC3)CCC2=O)cc1 (centres undefined) | -2 | 26 | 12 | 4
COC(=O)C1CC(C(=O)OC)C2C(C(=O)OC)CC(C(=O)OC)C12 (centres undefined) | -3 | 9 | 18 | -3
COc1ccc(CNc2ncnc3sccc23)cc1OC | 0 | -1 | 2 | 1
CC(C)Cc1nnc(NC(=O)CSc2ncn[nH]2)s1 | -3 | 0 | 12 | 13*
Cc1nnc(N2CCC(C(=O)N3CCCCCC3)CC2)c2nn(-c3ccc(Cl)cc3)c(C)c12 | -2 | -1 | 9 | 0
COc1ccccc1CC(=O)N1CCN(S(=O)(=O)c2ccccc2F)CC1 | -2 | -23 | 9 | 6
CN1CCN(S(=O)(=O)c2ccc(NC(=O)c3ccccc3F)cc2)CC1 | 0 | -29 | 2 | 8.6*
O=c1cc2oc3cc(O)c(O)cc3c(-c3ccccc3[N+](=O)[O-])c-2cc1O | -9 | 44* | 50* | -11
COC(=O)CN(C)C(=O)CC1C(=O)NCCN1CC(C)(C)C (centres undefined) | 1 | -14 | -10 | 13*
COC(C/C=C/C(=O)[C@H](C)OCc1ccccc1)OC | 0 | -15 | 2 | 6
O=C(NCC(=O)N1CCN(S(=O)(=O)c2ccccc2F)CC1)c1ccc2c(c1)OCO2 | -2 | -31 | 12 | 12*
Nc1nc(SCCO)[nH]c(=O)c1NC(=O)c1ccco1 | -6 | 20 | 22 | -8
